In PubChem BioAssay (NCI) one finds growth data, which are given here for seven molecules.

Some test systems named below: NCI-H23 lung; NCI-H226 lung; NCI-H322M lung; HOP-62 NSCLC; NCI-H460 lung; HOP-92 NSCLC; NCI-H522 lung; A549/ATCC NSCLC; 786-0 renal; COLO 205 colon; DU-145 prostate; K-562 leukemia; MALME-3M melanoma; MDA-MB-231 breast; SF-268 CNS; SF-295 CNS; SF-539 CNS; UACC-257 melanoma; M14 melanoma.
Experiment in all cases: NCI-60 one-dose screen, 48 h (100 = growth as untreated, 0 = no growth, -100 = all killed)
Common to all, as to settings: 10 µM unless noted

Structures are written as SMILES. About 83,000 compounds went through this panel and 20% of them were active in at least one assay; those are over-represented in the sample as a whole.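 The test compound was applied at a single concentration to cells in 96-well plates for 48 hours, and percent growth was recorded.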 A number with no mark means an inactive call. Activity calls are given as the source filed them. The calls were made as follows: active = growth percent below 10; inactive = the rest.

Consider `COc1ccc(NC(=O)c2sc3nc(C)c(C(=O)c4ccc(OC)cc4)cc3c2N)cc1`, for which the growth with NCI-H23 lung is 73.9%; in the assay on NCI-H226 lung it was 87.9%; with NCI-H322M lung it was 40.3%; in the assay on HOP-62 NSCLC, 43%; in the assay on NCI-H460 lung, 9.29% (active); in the assay on HOP-92 NSCLC, 67.3%. The growth was 40.7% with NCI-H522 lung; 24.6% in the assay on A549/ATCC NSCLC; 59.9% in the assay on 786-0 renal; 42.9% in the assay on COLO 205 colon; 65.4% with DU-145 prostate; 23.3% with K-562 leukemia. Moreover, the growth in the assay on MALME-3M melanoma was 37.9%; with MDA-MB-231 breast, 60.2%; in the assay with SF-268 CNS, 61.8%; in the assay with SF-295 CNS, 44.3%; in the assay with SF-539 CNS, 51%; in the assay on UACC-257 melanoma, 55.8%. Besides, in the assay with M14 melanoma, the growth was 32.8%.
On to `CCCCc1ccc(Nc2nnc(SCC(=O)NC(=O)NCC)s2)cc1`, for which the growth was 97.3% in the assay on NCI-H23 lung; 95.7% in the assay on NCI-H226 lung; 81.5% in the assay with NCI-H322M lung; 96% in the assay on HOP-62 NSCLC; 102% in the assay on NCI-H460 lung; 61.4% with HOP-92 NSCLC. In addition, the growth in the assay with NCI-H522 lung is 87.7%; in the assay on A549/ATCC NSCLC, 109%; with 786-0 renal, 95.9%; with COLO 205 colon it was 202%; in the assay with DU-145 prostate, 104%; in the assay on K-562 leukemia, 91.6%. Besides, the growth is 97.2% in the assay on MALME-3M melanoma; 88.1% in the assay on MDA-MB-231 breast; 92.4% with SF-268 CNS; 110% in the assay with SF-295 CNS; 96.4% in the assay with SF-539 CNS; 113% in the assay with UACC-257 melanoma. Further, in the assay on M14 melanoma, the growth was 107%.
Turning to `COc1cc(CNC(=O)CCCCC[P+](c2ccccc2)(c2ccccc2)c2ccccc2)c(OC)c2c1OCO2`, the growth was 66.9% with NCI-H23 lung; 88.3% in the assay with NCI-H226 lung; 96.8% in the assay with NCI-H322M lung; 90.1% in the assay with HOP-62 NSCLC; 78.6% with NCI-H460 lung; 23.5% with HOP-92 NSCLC. Further, the growth in the assay with NCI-H522 lung is 52.9%; in the assay with A549/ATCC NSCLC it was 87.8%; in the assay with 786-0 renal, 96.3%; with COLO 205 colon it was 45.8%; with DU-145 prostate, 81.1%; with K-562 leukemia, 20.8%. Further, the growth was 55.5% with MALME-3M melanoma; 72.8% in the assay on MDA-MB-231 breast; 66.9% in the assay with SF-268 CNS; 87.2% with SF-295 CNS; 73.1% with SF-539 CNS; 21.2% with UACC-257 melanoma. Besides, in the assay on M14 melanoma, the growth is 76.2%.
As to `COc1ccccc1/C=N/NC1=NC2C(N1)N(C)C(=O)N2C` (stereo not drawn), the growth with NCI-H23 lung was 100%; with NCI-H226 lung, 90.4%; with NCI-H322M lung, 95.5%; in the assay on HOP-62 NSCLC, 92%; in the assay on NCI-H460 lung, 102%; in the assay with HOP-92 NSCLC it was 93.5%. Besides, the growth is 103% with NCI-H522 lung; 102% in the assay on A549/ATCC NSCLC; 102% in the assay with 786-0 renal; 101% with COLO 205 colon; 112% in the assay with DU-145 prostate; 99.5% in the assay on K-562 leukemia. For the same molecule, the growth in the assay on MALME-3M melanoma is 93.6%; in the assay on MDA-MB-231 breast, 99.8%; in the assay on SF-268 CNS, 101%; with SF-295 CNS, 104%; with SF-539 CNS it was 97.6%; with UACC-257 melanoma, 98.3%. Also, the growth with M14 melanoma is 99.7%.
Turning to `COc1ccc(Nn2c(SCC(=O)Nc3nc(-c4ccc(Cl)cc4)cs3)nc(C)c2C)cc1`, the growth in the assay on NCI-H23 lung was 31.9%; in the assay on NCI-H226 lung it was 60.5%; in the assay on NCI-H322M lung, 112%; in the assay with HOP-62 NSCLC, 100%; with NCI-H460 lung, 39.3%; in the assay with HOP-92 NSCLC, 38.6%. Also, the growth is 66.2% in the assay on NCI-H522 lung; 44% with A549/ATCC NSCLC; 59.5% in the assay on 786-0 renal; 77.5% with COLO 205 colon; 79.6% in the assay with DU-145 prostate; 26.9% in the assay on K-562 leukemia. Also, the growth with MALME-3M melanoma is 99.1%; with MDA-MB-231 breast, 79.7%; in the assay with SF-268 CNS it was 66.1%; in the assay on SF-295 CNS it was 43.9%; in the assay with SF-539 CNS, 79.1%; in the assay on UACC-257 melanoma, 48.9%. The growth in the assay on M14 melanoma was 62.5%.
Consider `O=S(=O)(NCCNc1nccc(-c2c(-c3cccc(F)c3)nc3occn23)n1)c1cccc2ccccc12`, for which the growth is 75.8% in the assay with NCI-H23 lung; 53.6% in the assay on NCI-H226 lung; 74.8% in the assay with NCI-H322M lung; 71% with HOP-62 NSCLC; 58.2% with NCI-H460 lung; 47% in the assay on HOP-92 NSCLC. Further, the growth is 46.2% with NCI-H522 lung; 44.1% in the assay with A549/ATCC NSCLC; 48% with 786-0 renal; 40.7% in the assay on COLO 205 colon; 53.3% with DU-145 prostate; 19% with K-562 leukemia. Further, the growth is 56.1% with MALME-3M melanoma; 58.5% in the assay on MDA-MB-231 breast; 38.6% in the assay on SF-268 CNS; 58.6% in the assay on SF-295 CNS; 96.7% with SF-539 CNS; 77.4% in the assay with UACC-257 melanoma. For the same molecule, the growth in the assay on M14 melanoma is 54.8%.
Turning to `COc1ccc(C(O)c2cc3c(N)c(C(=O)Nc4ccccc4)sc3nc2C)cc1` (stereo not drawn), the growth is 29.7% in the assay with NCI-H23 lung; 51.1% in the assay on NCI-H226 lung; 35.4% in the assay with NCI-H322M lung; 18.8% with HOP-62 NSCLC; 3.3% (active) with NCI-H460 lung; 30.3% in the assay with HOP-92 NSCLC. For the same molecule, the growth in the assay with NCI-H522 lung is -55.9% (active); with A549/ATCC NSCLC it was 13.4%; with 786-0 renal it was 29.3%; in the assay with COLO 205 colon it was -58.9% (active); in the assay with DU-145 prostate, 2.39% (active); in the assay with K-562 leukemia, 3.59% (active). Moreover, the growth was 48.5% with MALME-3M melanoma; -11.2% (active) with MDA-MB-231 breast; 28.3% in the assay with SF-268 CNS; -13.3% (active) with SF-295 CNS; -25.8% (active) in the assay with SF-539 CNS; 49.4% in the assay with UACC-257 melanoma. In addition, the growth with M14 melanoma was 14.3%.
